Screening results deposited in PubChem BioAssay by several laboratories.
Shown are actives, neighbours in structure and some others; about 9.6% of the full set was active somewhere.
PostGolgi ctrl: growth inhibition of yeast control strain, primary screen, counter-screen for post-Golgi transport modulator project; 5% of 98,000 active; efflux-deficient yeast background strain, growth absorbance A615, 16 h; inhibition, % at 10 µM
Cav3 T inh: Cav3.2 calcium influx blockers – cell-based, Fluo-4 calcium fluorescence, FDSS, MLSMR library, primary screen; B-score at 10 µM; Cav3.2-expressing cells; active compounds read low; 4% of 100,000 active; AID 449739, 2010;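 active = single-dose well whose peak fluorescence ratio is a statistical outlier from its plate by either plate-standardised score or position-corrected B-score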
PostGolgi yeast: phenotypic screen on post-Golgi transport, primary screen | inhibition, % at 10 µM | 0.9% of 98,000 active | post-Golgi transport phenotypic cell assay;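 also: yeast cells grown in 1536-well plates; yeast grown about 18 h at 30C before absorbance read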
DAT uptake mod: changed hDAT dopamine uptake under cocaine IC80, either direction, primary screen, cocaine antagonist project, cell-based, LLC-PK1 hDAT, [14C]-dopamine uptake, MLSMR; Sodium-dependent dopamine transporter (Homo sapiens), Q01959; LLC-PK1 hDAT cells, [14C]-dopamine uptake with cocaine IC80; actives deviate in either direction; B-score at 10 µM; 1.3% of 110,000 active;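 active = Z score or B-score, a plate-position-corrected score, falls beyond the plate's 99.7% confidence bounds, in either direction; inactive = both scores lie inside the 99.7% bounds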;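 also: scored against the spread of the other compound wells on the same plate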
PLAP act: PLAP enzyme activators, biochemical, luminescence, HTS. purified PLAP enzyme, luminescent substrate read-out; active compounds read high. 1.2% of 96,000 active. activation fold at 20 µM. AID 696, 2007. Alkaline phosphatase, placental type (Homo sapiens), P05187; in the data active = activation fold above about 2
Target sequence (P05187 whole entry, looked up): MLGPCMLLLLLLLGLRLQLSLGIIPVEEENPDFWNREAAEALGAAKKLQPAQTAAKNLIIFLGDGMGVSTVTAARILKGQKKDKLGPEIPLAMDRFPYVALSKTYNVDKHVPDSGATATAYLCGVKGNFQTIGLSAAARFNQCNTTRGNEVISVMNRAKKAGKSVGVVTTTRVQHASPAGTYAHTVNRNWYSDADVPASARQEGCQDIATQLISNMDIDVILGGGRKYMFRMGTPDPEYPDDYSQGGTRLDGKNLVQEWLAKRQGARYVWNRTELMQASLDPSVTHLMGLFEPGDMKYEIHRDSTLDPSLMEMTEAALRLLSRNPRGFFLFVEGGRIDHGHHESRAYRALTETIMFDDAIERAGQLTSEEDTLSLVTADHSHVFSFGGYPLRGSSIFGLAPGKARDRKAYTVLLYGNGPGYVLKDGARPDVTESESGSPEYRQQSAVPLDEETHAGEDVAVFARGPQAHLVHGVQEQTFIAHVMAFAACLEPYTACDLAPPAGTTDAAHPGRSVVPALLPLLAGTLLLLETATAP
Numbers without * were called inactive; / = not tested or not shown. Rule as the data show it, unless noted: active = inhibition above about 30%; inactive = the rest.

SMILES | PostGolgi ctrl | Cav3 T inh | PostGolgi yeast | DAT uptake mod | PLAP act
Cc1cccc(NC(=O)C2CCCN(S(=O)(=O)c3cccc4cccnc34)C2)c1 (stereo not given) | 19 | -0.57 | -15 | 1.4 | 1.4
CCOc1ccc(-n2c(COc3ccc(C)cc3)nnc2SCC(N)=O)cc1 | -1 | -1.2 | 2 | 1.7 | 1.8
Cc1cccc(NC(=O)Cn2c(=O)n(Cc3ccco3)c(=N)c3c4c(sc32)COC(C)(C)C4)c1 | -7 | -4.2* | 24 | 0.22 | 1.5
Cc1ccc(S(=O)(=O)NNc2nc3ccccc3nc2C(F)(F)F)cc1 | 8 | -3.4* | -1 | 0.063 | 1.8
CCOc1cc(C)c(S(=O)(=O)Nc2ccc(F)cc2)cc1C | 52* | -1.8 | -4 | 0.72 | 0.9
Cn1c(=O)[nH]c(=O)c2c1nc(Sc1ccccc1)n2CCc1ccccc1 | 4 | -0.044 | -5 | 1 | 0.7
CCCSc1nc(SCC(=O)NCc2ccccc2)c2c3c(sc2n1)COC(C)(CC)C3 (stereo not given) | 10 | -2.7 | 2 | -0.53 | 1
COCC(C)NCc1cccc(C)c1 (stereo not given) | -1 | 0.31 | -10 | 0.49 | 1.1
CC1CCc2c(sc(NC(=O)c3ccc(Cn4cc([N+](=O)[O-])cn4)o3)c2C#N)C1 (stereo not given) | 38* | -0.6 | -6 | -0.026 | 1.1
C=CCN1C=C2C(=O)C(C)(OC(=O)CC)C(=O)C=C2C=C1CCCC (stereo not given) | / | 0.96 | / | -2.8* | /
COC(=O)c1sc(N2C(=O)C(O)=C(C(=O)c3ccc(C)o3)C2c2ccc(F)cc2)nc1C (stereo not given) | 15 | -4.9* | -4 | 1.4 | 1.1
CCOC(=O)c1nnn(-c2nc(OC)nc(N3CCCC3)n2)c1-c1ccccc1 | 22 | / | -3 | / | 1.1
Cc1ccc(OCc2nc(-c3ccccn3)no2)cc1 | -3 | -1.1 | -4 | 0.18 | 0.9
O=C(O)Cn1nnnc1-c1ccc(F)cc1 | -4 | 0.044 | -3 | 0.054 | 1
COc1ccccc1-c1cc(C(=O)NC(C)c2ccccc2)no1 (stereo not given) | 61* | -2.1 | 14 | 0.071 | 1
Cc1cc(C)c2[nH]c(=O)c(C(c3nnnn3C3CCCC3)N3CCOCC3)cc2c1 (stereo not given) | / | / | / | / | 1.2
COC(=O)c1ccc(NC(=O)c2ccccc2N(C)S(=O)(=O)c2ccccc2)cc1 | 0 | / | 10 | / | 1.1
Cc1ccccc1N(CC(=O)NCCc1ccccc1)C(=O)c1ccc(N2CCCC2)nc1 | 4 | -4.8* | -4 | 1.1 | 1.6
CC(C)(C)c1ccc(C2C3=C(CCCC3=O)NC3=C2C(=O)c2ccccc23)cc1 (stereo not given) | 32* | -0.27 | -18 | 0.25 | 1
CC1=CC(C)(C)N2C(=O)C3(C(C#N)=C(N)Oc4cc(O)ccc43)c3c(C)c(C)cc1c32 (stereo not given) | 20 | -4.1* | -2 | 2.6* | 1.3
COc1ccc(OCC(=O)NNC(=O)c2cccs2)cc1 | 4 | 0.84 | 6 | -1.3 | 1.4
O=C(OCCCN=C1NS(=O)(=O)c2ccccc21)C1CC(=O)N(c2ccc(Cl)cc2)C1 (stereo not given) | / | 1.7 | / | -0.34 | /
Cc1cccc(C2Nc3ccccc3C(=O)N2CCc2ccccc2)n1 (stereo not given) | 7 | -0.31 | -11 | -0.003 | 0.7
Cc1[nH][nH]c(=O)c1C(c1ccc(-c2ccc(Cl)cc2Cl)o1)c1c(C)[nH][nH]c1=O | 19 | -0.44 | 8 | -0.56 | 2.7*
Cc1cc2c3c(c1)C(C)(c1ccccc1)CC(C)(C)N3C(=O)C21C(C#N)=C(N)OC2=C1C(=O)CC(C)(C)C2 (stereo not given) | 13 | -2.1 | 2 | -0.088 | 2*
SMILES | PostGolgi ctrl | Cav3 T inh | PostGolgi yeast | DAT uptake mod | PLAP act
CCc1cccc(NC(=O)Cc2cn(C)c3ccccc23)c1 | 26 | -7.7* | -1 | 0.6 | 0.9
COC(=O)Nc1ccc(S(=O)(=O)N2CCN(c3ccc(F)cc3)CC2)cc1 | 38* | 0.23 | -9 | -0.043 | 0.9
CCn1c(CC(=O)Nc2cccc(Cl)c2Cl)nnc1SCCOc1ccc(OC)cc1 | 18 | -0.029 | 14 | 1.4 | 1.4
COc1ccc(CCNc2oc(-c3ccccc3OC)nc2C#N)cc1OC | -5 | -0.011 | 18 | 4.6* | 1.6
COC(=O)CSc1nc2ccc(C)cc2[nH]1 | 4 | 0.88 | 8 | 0.039 | 1.1
Cn1c(=O)[nH]c(=O)c2c1nc(Br)n2CC(O)c1ccccc1 (stereo not given) | -4 | -0.39 | -15 | 0.085 | 1.2
CCCOc1cc(CN2CCCCC2)cc(C(C)=O)c1 | 2 | -0.21 | -2 | -0.00098 | 1.1
CCn1c(NCc2cc(OC)ccc2OC)nc2ccccc21 | 7 | -3.2 | -6 | -0.14 | 0.9
COc1ccc(OC)c(/C(O)=C/C(=O)C(=O)Nc2cc(C)cc(C)c2)c1 | 22 | -9.1* | -1 | 1.8 | 1.9
COc1ccc(CCNC(=O)c2cc(-c3ccccc3O)n[nH]2)cc1OC | 7 | -1.3 | 2 | -9.6* | /
O=C(NO)c1ccc(C(=O)N(C2CCCCC2)C2CCCCC2)cc1 | 96* | -0.52 | 102* | 1.2 | 1.7
Cc1cnc(C(=O)OCC(=O)c2csc(N3CCCCC3)n2)cn1 | -2 | -0.2 | 12 | -0.035 | 1.2
Cc1cccc(NC(=O)CN2C(=O)COc3ccc(Cl)cc32)c1C | 29 | -5.3* | 5 | 0.16 | 1
Cc1ccc(-n2[nH]c(C)c(C=Nc3ccc(C)cn3)c2=O)cc1 | 15 | -0.59 | 0 | -0.0035 | 1.4
O=c1c2ccccc2nc(/C=C/c2ccc([N+](=O)[O-])o2)n1CCCO | 62* | -0.54 | 91* | 2.2 | 0.9
CCOC(=O)C(=Cc1ccc(OCc2ccc([N+](=O)[O-])cc2)c(OC)c1)C(=O)OCC | 43* | -0.11 | -4 | 0.097 | 1
COc1cc(Cl)c(C)cc1NC(=O)CSc1nnc(-c2ccccn2)n1Cc1ccco1 | 40* | -7.3* | 4 | 0.38 | 1
C/C(CCc1oc2c(Br)cc(Br)cc2c1-c1ccc(C)o1)=N\O | / | 0.79 | / | -0.092 | /
CCOc1ccc(C(=O)N2CCCC2)cc1 | / | 0.048 | / | 5.9* | /
Cc1ccc(C(O)P(=O)(OC2CCCCC2)OC2CCCCC2)cc1 (stereo not given) | 40* | -4.2* | 22 | 1 | 1.6
CCC1C(=O)N(c2nc(C)cc(C)n2)N=C1C (stereo not given) | 5 | -0.14 | 0 | -1 | 1.2
COc1cc2c(C(=O)O)c(C)n(CC(C)C)c2c2ccccc12 | 33* | / | 19 | / | 1.3
